Experimental data: PubChem BioAssay
The source made the active and inactive calls.

Columns and labels:
Albumin (Bos taurus) = Albumin (Bos taurus) (UniProt P02769); assay: bovine serum albumin binders on microarray, profiling panel, artefact control for SMM control protein annotation, biochemical, small-molecule microarray, Alexa647 label, 635/667 nm fluorescence (AID 1118); details: BSA-A647 binding, fluorescence 635 nm, higher = more signal;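 also: score merges 667 nm emission intensity and signal-to-noise per printed compound spot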
[1] = small-molecule microarray binders of probe aXIP, primary screen, biochemical, NeuroSMM set, 635/667 nm fluorescence (AID 1119); details: higher = more signal, called active from +8 up or from −8 down;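 also: probe is the protein aXip251-270 applied at 1 µg/mL to compound-printed slides; binding of probe to printed compounds measured as 667 nm fluorescence plus signal to noise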
[2] = small-molecule binders of probe aNOTCH3, primary screen, biochemical, small-molecule microarray, 635/667 nm fluorescence (AID 1120); details: higher = more signal;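 also: probe is a biotin-tagged antibody raised against NOTCH3 rather than NOTCH3 protein; score merges spot fluorescence near 667 nm with spot signal to noise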
[3] = small-molecule binders of probe aNOTCH2, primary screen, biochemical, small-molecule microarray, 635/667 nm fluorescence (AID 1121); details: higher = more signal;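 also: score merges feature fluorescence read at 667 nm with its signal to noise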
[4] = target: Carbonic anhydrase 2 (Homo sapiens) (UniProt P00918); assay: CAII small-molecule binders, profiling panel, biochemical, small-molecule microarray, Alexa647-labelled CAII (AID 1122); details: CAII-A647 binding fluorescence, higher = more signal
[5] = COS7 lysate on small-molecule microarray, probe aHis, 635 nm (AID 1123); details: COS7 cell lysate, fluorescence, higher = more signal;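 also: z-score combines 667nm fluorescence intensity with signal-to-noise per printed compound spot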
[6] = compound binding in COS7 lysate, probe aLAP1, primary screen, cell lysate, small-molecule microarray (AID 1124); details: probe aLAP1, fluorescence, higher = more signal;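 also: lysate comes from COS7 cells expressing LAP1 and is applied at 0.3 µg/mL; score merges spot fluorescence near 667 nm with signal-to-noise over triplicate slides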
Sam68 (KHDRBS1) = assay: Sam68 small-molecule binders, primary screen, biochemical, small-molecule microarray, 635 nm fluorescence (AID 1125); details: small-molecule microarray binding, higher = more signal;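 also: score merges 667 nm channel intensity with signal to noise over triplicate slides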
[7] = test system: Chordin-like protein 2 (CHRDL2); assay: CHRDL2 small-molecule binders, primary screen, biochemical, small-molecule microarray, 635 nm fluorescence (AID 1126); details: small-molecule microarray binding, fluorescence 635 nm; higher = more signal;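 also: printed compound slides probed with Chrdl2 protein at 4 µg/mL for 1 h at 4 C; score merges 667 nm emission intensity with signal to noise over three replicate slides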
[8] = target: Concanavalin-A (Canavalia ensiformis) (UniProt P02866); assay: ConA small-molecule binders, primary screen, artefact control for SMM control protein annotation, biochemical, small-molecule microarray, Alexa647 label, 635 nm (AID 1127); details: ConA-A647 binding fluorescence, higher = more signal;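 also: z combines 667 nm emission intensity with signal-to-noise across three replicate slides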
Sequence of Concanavalin-A (Canavalia ensiformis) (P02866 whole entry, looked up): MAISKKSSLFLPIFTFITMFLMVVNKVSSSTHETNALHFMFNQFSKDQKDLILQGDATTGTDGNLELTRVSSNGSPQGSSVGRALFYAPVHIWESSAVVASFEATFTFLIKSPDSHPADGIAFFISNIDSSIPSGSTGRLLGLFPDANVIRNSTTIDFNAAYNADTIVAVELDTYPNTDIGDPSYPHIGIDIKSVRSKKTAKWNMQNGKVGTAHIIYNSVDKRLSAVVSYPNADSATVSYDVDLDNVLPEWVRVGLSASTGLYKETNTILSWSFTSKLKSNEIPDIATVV

Sequence of Albumin (Bos taurus) (P02769 whole entry, looked up): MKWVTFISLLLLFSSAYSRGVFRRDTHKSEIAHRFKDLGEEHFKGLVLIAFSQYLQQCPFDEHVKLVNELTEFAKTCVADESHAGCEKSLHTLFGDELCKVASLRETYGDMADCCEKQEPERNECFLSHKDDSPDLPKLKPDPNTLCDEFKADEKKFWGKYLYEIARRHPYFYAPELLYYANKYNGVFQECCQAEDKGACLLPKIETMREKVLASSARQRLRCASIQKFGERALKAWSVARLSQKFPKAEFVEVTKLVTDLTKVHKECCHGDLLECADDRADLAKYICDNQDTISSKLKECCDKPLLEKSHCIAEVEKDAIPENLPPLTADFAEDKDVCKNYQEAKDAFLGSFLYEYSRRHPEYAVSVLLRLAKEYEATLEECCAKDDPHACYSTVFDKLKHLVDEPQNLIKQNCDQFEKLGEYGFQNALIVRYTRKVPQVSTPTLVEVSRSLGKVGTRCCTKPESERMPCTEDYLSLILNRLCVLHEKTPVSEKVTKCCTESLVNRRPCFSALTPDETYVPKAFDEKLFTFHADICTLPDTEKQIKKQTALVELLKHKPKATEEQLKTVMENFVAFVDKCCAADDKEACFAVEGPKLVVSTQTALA

SMILES | composite z-score (Albumin (Bos taurus)) | composite Z-score [1] | composite z-score [2] | composite z-score [3] | composite z-score [4] | composite z-score [5] | composite z-score [6] | composite z-score (Sam68 (KHDRBS1)) | composite z-score [7] | composite z-score [8]
CC(C)C[C@@H]1NC(=O)[C@@]23C(=O)N[C@@H](Cc4ccccc4)C2[C@H](C)[C@@]2(C)O[C@H]2C3/C=C/C/C=C\CNC(=O)[C@@H](C)NC1=O (stereo not given in full) | 0.663 | -0.106 (inactive) | -0.251 | -0.196 | 0.449 | -0.128 | -0.217 | -0.604 | 0.643 | 0.075
CC(C)C[C@@H]1NC(=O)[C@H]2C[C@@H](C(=O)NCCCCCN)[C@@H](c3cccc(OCCO)c3)N2C1=O | 0.299 | 1.26 (inactive) | -0.495 | -0.146 | 0.695 | 1.27 | 1.16 | 0.166 | 0.292 | 0.661
CCOC(=O)C1=C[C@@H](C(C)(C)C)N(S(=O)(=O)c2ccc(C)cc2)[C@H]1c1cccc(Cl)c1 | 0.91 | -0.244 (inactive) | 0.0311 | -0.037 | 0.232 | 1.15 | 0.596 | 1.3 | 0.0761 | 1.11
CN1C(=O)C2C=CC(C(O)c3ccc(F)cc3)N(NC(=O)OC(C)(C)C)C2C1=O (stereo not given) | 0.854 | 0.134 (inactive) | 0.0155 | -0.0317 | 0.695 | 2.48 | 0.215 | 1.03 | -1.3 | 0.923
O=C1C2C=CC(C(O)c3cc(C(F)(F)F)cc(C(F)(F)F)c3)N(Nc3ccccc3F)C2C(=O)N1c1ccccc1 (stereo not given) | 1.01 | -0.147 (inactive) | 0.114 | -0.0005 | 0.752 | 2.86 | 1.06 | 1.01 | -0.217 | 0.443
O=C1C[C@@](C(=O)NCC(F)(F)F)(c2ccc([N+](=O)[O-])cc2)[C@@H](c2ccc(CO)cc2)N1CC12CC3CC(CC(C3)C1)C2 | -0.191 | 1.68 (inactive) | 0.6 | 0.0345 | 0.502 | 2.17 | -0.0251 | 1.29 | 0.297 | 1.13
COc1ccc([Si](C)(C)[C@H]2[C@H](CC(=O)N3CCC[C@H]3CO)O[C@@]3(C(=O)N(Cc4ccc(N5CCC5=O)cc4)c4ccccc43)[C@@H]2C)cc1 | 0.669 | 0.156 (inactive) | -0.0182 | -0.147 | 0.474 | 2.24 | 0.568 | 1.3 | 1.25 | 1.13
NC(=O)N1C(=O)C2C(C1=O)C1C=C(CCCO)C2C(C2CC2)N1Cc1cccc(OC(F)(F)F)c1 (stereo not given) | 0.858 | 0.547 (inactive) | -0.349 | -0.179 | 0.653 | 0.518 | -0.0171 | 0.588 | -0.489 | 0.221
Cc1nc2cc(Br)ccc2c(=O)n1Cc1cccc(O)c1 | 0.417 | 0.0614 (inactive) | -0.119 | -0.12 | 0.218 | 1.28 | 1.09 | 0.968 | 1.04 | 0.799
C[C@]1(C(=O)O)c2ccccc2C(=O)N(Cc2ccc(OC(F)(F)F)cc2)[C@H]1c1ccc(CO)cc1 | 0.12 | 0.219 (inactive) | -0.104 | 0.109 | 0.73 | 1.61 | 0.902 | -0.0536 | -0.758 | -0.783
O=c1cccc(-c2ccc(F)cc2)o1 | 0.445 | -0.261 (inactive) | 0.176 | -0.0527 | -0.114 | -0.218 | 0.403 | 0.501 | 0.556 | 0.354
